MLLE-PAM2 inh – inhibitors of PABP1 MLLE–PAM2 peptide binding, primary screen, biochemical, fluorescence polarization, FITC-PAM2, GST-MLLE | AID 588489, 2011 | Polyadenylate-binding protein 1 (Homo sapiens), P11940 | actives 0.36% (n = 360,000) | inhibition, % at 20 µM; in the data active = inhibition above about 35%, passing the limit was not always enough;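 note: plate controls were DMSO wells with GST-MLLE for no effect and wells lacking GST-MLLE protein for full effect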
PHOSPHO1 block – PubChem AID 1565; actives 1.1% (n = 290,000); recombinant PHOSPHO1, absorbance phosphatase assay; Phosphoethanolamine/phosphocholine phosphatase (Homo sapiens), Q8TCT1; inhibition, % at 13.3 µM; in the data active = inhibition above about 60%
eIF4H FP inh – human eIF4H binding inhibitors, primary screen, translation initiation inhibitor project, biochemical, uHTS, fluorescence polarization. Eukaryotic translation initiation factor 4H (Homo sapiens), Q15056. actives 0.94% (n = 290,000). inhibition, % at 35 µM. eIF4H fluorescence polarization binding assay. AID 2012, 2009;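 note: calls also rest on retests at 20 µM and on dose response follow-up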
APOBEC3A inh – APOBEC3A ssDNA deaminase inhibitors, primary screen, selectivity assay for APOBEC3G inhibitor project, biochemical, FAM/TAMRA oligo cleavage fluorescence | recombinant A3A, FAM/TAMRA ssDNA deamination fluorescence | inhibition, % at 20 µM | actives 0.41% (n = 330,000);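 active = at least 40% inhibition at 20 µM here, with at most 30% in a related deaminase screen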;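 note: plate controls were A3A with DMSO for no effect and wells lacking A3A enzyme for full effect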
Target sequence (P31941 whole entry, looked up): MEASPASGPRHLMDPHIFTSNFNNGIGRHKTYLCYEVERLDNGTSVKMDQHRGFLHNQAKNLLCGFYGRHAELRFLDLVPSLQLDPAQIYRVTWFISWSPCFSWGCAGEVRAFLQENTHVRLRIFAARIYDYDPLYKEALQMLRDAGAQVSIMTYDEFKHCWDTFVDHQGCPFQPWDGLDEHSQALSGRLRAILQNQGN
PABP polyA inh – PABP poly(A) RNA binding inhibitors, primary screen, biochemical, fluorescence polarization, uHTS; actives 1% (n = 290,000); calls only at 35 µM; Polyadenylate-binding protein 1 (Homo sapiens), P11940;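 note: calls also rest on retests at 20 µM and on dose response follow-up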
A3G deaminase – APOBEC3G DNA deaminase inhibitors, primary screen, biochemical, fluorescence, single-stranded DNA substrate, uHTS | actives 0.28% (n = 330,000) | recombinant A3G, ssDNA deamination FAM/TAMRA fluorescence | DNA dC->dU-editing enzyme APOBEC-3G (Homo sapiens), Q9HC16 | AID 493012, 2011 | inhibition, % at 20 µM;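 active = inhibition of at least 40% at 20 µM, with no more than 30% in the related APOBEC3A deaminase screen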;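 note: plate controls were DMSO wells with A3G for no effect and wells lacking A3G enzyme for full effect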
Target sequence (Q9HC16 whole entry, looked up): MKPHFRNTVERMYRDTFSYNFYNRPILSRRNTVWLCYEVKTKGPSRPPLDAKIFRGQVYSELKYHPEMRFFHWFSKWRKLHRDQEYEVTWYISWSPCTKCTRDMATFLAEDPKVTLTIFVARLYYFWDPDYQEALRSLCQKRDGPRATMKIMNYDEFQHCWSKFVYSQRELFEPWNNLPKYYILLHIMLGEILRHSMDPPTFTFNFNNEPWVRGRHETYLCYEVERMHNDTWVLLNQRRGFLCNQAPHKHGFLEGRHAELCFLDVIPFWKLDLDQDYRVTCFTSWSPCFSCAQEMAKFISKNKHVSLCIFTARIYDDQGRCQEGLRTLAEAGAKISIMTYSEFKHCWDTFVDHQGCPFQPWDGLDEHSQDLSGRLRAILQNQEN
* hit, by the source's call; i = inactive; u = inconclusive; x = no result given; + = active, no number. This is a sample that favours compounds with a hit; in the whole collection about 2.6% have one here. Unless noted, the rule behind the calls is not given here.

SMILES	MLLE-PAM2 inh	PHOSPHO1 block	eIF4H FP inh	APOBEC3A inh	PABP polyA inh	A3G deaminase
O=C(NC(=S)Nc1ccc(S(=O)(=O)NC2CCCCC2)cc1)c1cccs1	14	1	2	0	i	-5
NC(CO)(CO)COCc1ccccc1	10	33	68	-6	+	-10
Cc1c(/C(O)=C2/C(=O)C(=O)N(CCN3CCOCC3)C2c2ccccn2)cnn1-c1ccccc1 (stereo not given)	7	60*	47	-1	i	-1
N/C(=N\OC(=O)c1ccc2c(c1)OCO2)c1cccc([N+](=O)[O-])c1	5	54	2	1	i	1
Oc1ccccc1CNc1cnc2ccccc2c1	-1	9	14	-2	i	-8
CSCC[C@H](NC(=O)OC(C)(C)C)c1nnc(SCc2cccc(F)c2)o1	-34	74*	-8	-6	i	-6
COC(=O)C1=C(O)/C(=C\c2ccc(CNC(=O)C(=O)Nc3ccc(C)cc3)o2)N=C1C	-10	8	u	12	u	6
Cc1cccc(C(=O)N2CCC(N3CCC(C(=O)N4CCOCC4)CC3)CC2)c1	-10	36	11	0	i	-7
CCCCCn1c(SCCN2CCOCC2)nc2c1c(=O)[nH]c(=O)n2C	23	69*	-7	1	i	1
O=C1CCCC2=C1Sc1ccccc1N2	43*	18	43	-4	i	-12
COCCC(=O)N1CCC(Oc2ccc(C(=O)NCCSC)cc2)CC1	3	-6	1	0	i	-7
O=C(O)CC(c1ccc(C(F)(F)F)cc1)N1Cc2ccccc2C1=O (stereo not given)	-7	24	-10	-1	i	-5
O=C(O)C1CC(Br)C(Br)CC1C(=O)O (stereo not given)	6	x	x	x	x	x
Cc1cc(C)nc(SCNC(=O)c2ccc(Cl)cc2)n1	44*	41	0	-1	i	-2
Oc1ccc(-c2cn3c(n2)SCC3)cc1	21	98*	-1	-5	i	-4
Cc1ccc(N=C2NC(=O)/C(=C/C=C/c3ccco3)S2)cc1	-39	0	76*	x	+	x
O=C(CSc1nnc(-c2ccco2)o1)c1ccc[nH]1	-2	-26	83*	16	i	7
Cc1ccc2cc(CN(CCO)Cc3nnnn3Cc3ccc(F)cc3)c(=O)[nH]c2c1	-3	16	3	2	i	2
CC(C)c1ccc(CC(=O)N2CCC2(C)C(=O)NCCC#N)cc1 (stereo not given)	-4	x	x	x	x	x
CC(C)c1nc2sc3c(SCC(=O)NCc4ccco4)ncnc3c2c2c1CCC2	4	-3	14*	8	i	-4
CCOc1ccc(OCCC(=O)N(CC(C)C)c2c(N)n(Cc3ccccc3)c(=O)[nH]c2=O)cc1	12	x	x	x	x	x
O=C(CSc1ccc(-c2ccco2)nn1)N1CCCCC1	28	9	95	12	+	6
Brc1cc2ccccc2[n+](Cc2ccccc2)c1	-5	x	x	-5	x	-8
COc1cc2c(cc1OC)C(C)N(C(=O)c1cc(Cl)nc(Cl)c1)CC2 (stereo not given)	7	46	2	-1	i	-5
CC(C)CN(Cc1cc2ccccc2[nH]c1=O)C(=O)c1cccnc1	10	-8	-11	-1	i	-1
SMILES	MLLE-PAM2 inh	PHOSPHO1 block	eIF4H FP inh	APOBEC3A inh	PABP polyA inh	A3G deaminase
COc1ccc2[nH]c(=S)[nH]c2c1	-34	92*	-7	-2	i	21
O=C1NC(=Nc2ccccc2)S/C1=C\C=C\c1ccco1	-53	23	80	61	i	49
CCCNC(=O)OC[C@H]1O[C@H](CCO/N=C(\C)CCN2CCc3nc(-c4ccccc4)c(-c4ccccc4)cc3C2)C=C[C@@H]1Oc1ccc(OC)cc1	x	4	68*	-6	i	-16
NC(=O)c1cc2c3ccccc3ccn2c1-c1ccccc1	46*	27	u	x	u	x
C[C@@H]1CN([C@H](C)CO)C(=O)CCCn2nncc2CO[C@@H]1CN(C)S(=O)(=O)c1ccc2ccccc2c1	-4	x	x	x	x	x
COc1ccc(NS(=O)(=O)c2cccc(C(=O)NCC(c3ccco3)N(C)C)c2)cc1 (stereo not given)	-7	x	x	-2	x	-4
O=C(NCCc1cccs1)Nc1nnc([C@H]2C[C@H](O)[C@@H](CO)O2)s1	9	x	x	x	x	x
Cc1ccc(N(CC(=O)NCc2ccc(F)cc2)S(=O)(=O)c2c(C)nn(C)c2C)cc1	1	62*	-6	2	i	0
O=S(=O)(c1ccccc1)c1nc(-c2ccccc2)oc1NCc1cccnc1	1	-14	-12	0	i	-2
COc1cc(C(=O)NS(=O)(=O)c2ccccc2C)ccc1Cc1cn(C)c2ccc(NC(=O)OC3CCCC3)cc12	x	-32	45*	0	i	-3
Cc1ccc(-n2c(Cn3nc(C(F)(F)F)cc3C)n[nH]c2=S)cc1	19	81*	3	-2	i	9
COc1nccnc1NS(=O)(=O)c1ccc(NC(=S)NC(=O)/C=C/c2ccc(F)cc2)cc1	24	-16	-7	-3	i	-4
CC1CCCN(S(=O)(=O)c2cc3c4c(c2)C(C)C(=O)N4CCC3)C1 (stereo not given)	14	36	x	-7	x	-7
COc1ccc(C(=O)NCCn2ccc3ccccc32)cc1OC	0	0	18	-2	i	0
O=c1oc2cc(O)c(Cl)cc2c2ccccc12	4	-7	-2	-4	i	-8
O=C(O)c1ccc(Nc2cc(Cl)c3nonc3c2[N+](=O)[O-])cc1	39*	24	1	3	i	7
COc1ccc(N2CSC3=C(C#N)C(c4cccc(OC)c4OC)CC(=O)N3C2)cc1 (stereo not given)	-35	83*	14	-5	i	39
S=c1nc(-c2ccccc2)n(Cc2ccco2)c2c1CCCC2	x	89*	19	x	i	x
Cc1ccc2[nH]c(O)c(N=Nc3ccccc3[N+](=O)[O-])c2c1	-16	x	x	x	x	x

From PubChem
